# Records with an inconclusive call do not appear. A call without a number means that no potency is given here. Calls of active or inactive are those of the source. Calls follow the shape of the dose curve; as a rule, active = well fitted activation curve with a large enough effect; inconclusive = small, poorly fitted or top-dose-only effect; inactive = no such curve, though single readings can be large or run the other way.
# Target: Cellular tumor antigen p53 (Homo sapiens) (UniProt P04637)
# Experiment: Confirmatory qHTS for small molecule compounds that upregulate eGFP-tagged delta133p53alpha (in C-terminal) cells.
# Outline: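 Readout: cellular GFP fluorescence […] with Hoechst nuclear counterstain, by laser scanning cytometry of fixed cells. Cells were doxycycline-induced (100 ng/ml, 24 h) NCI-H358 delta133p53alpha-eGFP, treated with compound titrations for 24 h, 37C.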
# Chain of Cellular tumor antigen p53 (Homo sapiens) (P04637 whole entry, looked up): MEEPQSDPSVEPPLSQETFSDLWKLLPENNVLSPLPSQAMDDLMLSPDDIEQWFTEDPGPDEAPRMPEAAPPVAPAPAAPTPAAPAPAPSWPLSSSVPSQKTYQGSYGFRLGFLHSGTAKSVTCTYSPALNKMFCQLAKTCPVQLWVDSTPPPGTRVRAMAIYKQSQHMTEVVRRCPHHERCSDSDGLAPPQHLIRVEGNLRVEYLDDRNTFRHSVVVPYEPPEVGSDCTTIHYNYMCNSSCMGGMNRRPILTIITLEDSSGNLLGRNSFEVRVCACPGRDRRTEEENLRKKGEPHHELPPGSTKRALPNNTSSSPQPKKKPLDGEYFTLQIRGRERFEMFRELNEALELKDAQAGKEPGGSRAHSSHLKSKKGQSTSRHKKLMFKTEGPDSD
row,SMILES,Potency
1,Cn1cc(C2=C(c3ccc(Cl)cc3Cl)C(=O)NC2=O)c2ccccc21,0.968 µM (active)
2,Cc1ccc(S(=O)(=O)N[C@@H](Cc2ccccc2)C(=O)CCl)cc1,15.3 µM (active)
3,CC(C)(C)c1ccc(S(=O)(=O)/C=C/C#N)cc1,13.7 µM (active)
4,CN(C)C(=O)C(CCN1CCC(O)(c2ccc(Cl)cc2)CC1)(c1ccccc1)c1ccccc1,inactive
5,COC(=O)Nc1nc2ccc(C(=O)c3cccs3)cc2[nH]1,inactive
6,CCN1CCCC1CNC(=O)c1cc(S(N)(=O)=O)ccc1OC (stereo unspecified),inactive
7,N=S(=O)(O)Cc1noc2ccccc12,inactive
8,Cn1c(=O)c2[nH]c(-c3ccccc3)nc2n(C)c1=O,inactive
9,CCN(CC)CCCC(C)Nc1c2ccc(Cl)cc2nc2ccc(OC)cc12 (stereo unspecified),8.63 µM (active)
10,Brc1c(Br)c(Br)c2n[nH]nc2c1Br,inactive
11,N=c1ccn2c(n1)O[C@H]1[C@H](O)[C@@H](CO)O[C@H]12,inactive
12,CSc1ccccc1N1CCN(CCCCCC(=O)NC2CCCc3ccccc32)CC1 (stereo unspecified),inactive
13,CCOC(=O)Nc1ccc(NCc2ccc(F)cc2)nc1N,inactive
14,Cn1cnc2c(NCc3ccccc3)nc(NCCO)nc21,inactive
15,NC[C@@H]1O[C@H](C23CC4CC(CC(C4)C2)C3)Cc2c1ccc(O)c2O,19.3 µM (active)
16,Cc1ccc(S(=O)(=O)/C=C/C#N)cc1,21.7 µM (active)
17,O[Si](CCCN1CCCCC1)(c1ccc(F)cc1)C1CCCCC1 (stereo unspecified),inactive
18,Cc1cccc(-c2[nH]ncc2-c2ccc3ncccc3n2)n1,inactive
19,CN(C)S(=O)(=O)c1ccc2c(c1)/C(=C/c1cc3c([nH]1)CCCC3)C(=O)N2,0.769 µM (active)
20,C[C@]12CC[C@@H]3c4ccc(O)cc4C[C@@H](CCCCCCCCCS(=O)CCCC(F)(F)C(F)(F)F)[C@H]3[C@@H]1CC[C@@H]2O (stereo partly specified),inactive
21,Nc1nc2ccc(Cl)cc2c2nc(-c3ccco3)nn12,inactive
